# Source: paper PMC7155171, “Probing the Open Global Health Chemical Diversity Library for Multistage-Active Starting Points for Next-Generation Antimalarials” (ACS Infectious Diseases, 2020)
# What was measured:
# [1] = tested on: P. berghei liver stage (PbLuc); set-up: species or system HepG2-A16-CD81; P. berghei luciferase sporozoite infection of hepatocytes, liver stage luminescence; settings: inhibitor; for PbLuc primary screen (10uM): inhibition % (n=1): 48 h
# [2] = tested on: HepG2-A16-CD81 hepatocytes; set-up: Uninfected hepatocyte viability, CellTiter-Glo luminescence; settings: cytotoxicity primary screen, inhibitor
Structure (SMILES),PbLuc primary screen (10uM): inhibition % (n=1) [1],PbLuc primary screen (2uM): inhibition % (n=1) [1],HepG2 toxicity primary screen (10uM): inhibition % (n=1) [2]
CCc1c(C)[nH]c2cc(C3CCN(Cc4ccc(F)cc4)C3)nn2c1=O (stereo not drawn) [DDD01060568],66.5%,40.31%,-18.6%
CCc1cc(=O)n2nc(C3CCN(C(=O)c4cccnc4)CC3)cc2[nH]1 [DDD01057176],13.3%,-5.593%,7.09%
COc1ccc(-c2c(C)nn3c(N)c(C#N)nnc23)cc1 [DDD01035158],3.19%,-31.95%,-8.26%
COc1cc2c(cc1-c1nc3c[nH]n(C)c-3n1)OCO2 [DDD01248770],28.7%,21.97%,-8.9%
CCc1nn2c(N)c(C#N)nnc2c1-c1ccc(OC)cc1 [DDD01035159],22.9%,19.08%,-3.73%
CCc1nn(C)c(N)c1-c1ccc2c(c1)OCO2 [DDD01074639],53.6%,37.53%,-45.08%
CCc1c(C)nn2c(=O)cc(C3CCN(C(=O)C4CC4)C3)[nH]c12 (stereo not drawn) [DDD01057056],26.6%,11.53%,1.97%
Cc1nsc(N2CCCN(CC(=O)N(C)C3CC3)CC2)n1 [DDD01066804],68.5%,-11.55%,-3.98%
COCC(=O)N1Cc2[nH]c3c(C)c(-c4cccs4)nn3c(=O)c2C1 [DDD01056747],27.2%,46.04%,-4.81%
CCCn1ncc(-c2nc3c[nH]n(CC)c-3n2)c1C [DDD01252709],-42.8%,-36.8%,4.05%
